# USP1 inh – USP1/UAF1 (human) deubiquitinase inhibition. hit rate 0.23% among 390,000. Potency, µM (highest dose often 57.1 µM), for the others: at the highest dose activity change, negative = inhibition, hits mostly inhibitors. O94782. recombinant USP1/UAF1, Ub-Rhodamine cleavage fluorescence; note: potency is the fitted concentration of half-maximal effect; nearly all actives have a fitted effect of over 60% in size
# Target sequence (O94782 whole entry, looked up): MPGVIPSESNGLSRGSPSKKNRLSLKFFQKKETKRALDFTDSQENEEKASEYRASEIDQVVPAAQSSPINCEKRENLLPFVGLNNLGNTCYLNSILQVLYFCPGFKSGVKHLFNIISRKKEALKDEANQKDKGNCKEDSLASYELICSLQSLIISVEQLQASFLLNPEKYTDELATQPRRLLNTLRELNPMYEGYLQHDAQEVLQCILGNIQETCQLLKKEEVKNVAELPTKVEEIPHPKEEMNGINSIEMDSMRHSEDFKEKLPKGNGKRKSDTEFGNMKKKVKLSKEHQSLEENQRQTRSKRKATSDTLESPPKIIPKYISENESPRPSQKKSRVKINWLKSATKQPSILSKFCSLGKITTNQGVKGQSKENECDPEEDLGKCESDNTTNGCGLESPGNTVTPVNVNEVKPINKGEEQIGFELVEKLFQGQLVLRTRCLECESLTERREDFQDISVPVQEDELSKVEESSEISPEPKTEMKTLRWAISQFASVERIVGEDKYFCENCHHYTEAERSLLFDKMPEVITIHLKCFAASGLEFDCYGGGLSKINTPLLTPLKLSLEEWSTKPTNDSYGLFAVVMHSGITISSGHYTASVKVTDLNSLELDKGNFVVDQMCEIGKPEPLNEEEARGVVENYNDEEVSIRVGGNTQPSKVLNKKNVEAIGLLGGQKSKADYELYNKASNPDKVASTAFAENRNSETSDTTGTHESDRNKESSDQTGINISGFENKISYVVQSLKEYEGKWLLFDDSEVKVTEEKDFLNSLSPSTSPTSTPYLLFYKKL
#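 USP1/UAF1 complex at 1 nM was preincubated with compound for 15 min at room temperature, then Ub-Rho substrate (150nM final) was added. Fluorescence (480/540 nm) was read kinetically, 6 reads every 60 seconds.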
# PLK1 PBD block – blocks phosphopeptide binding to human PLK1 polo-box domain. hit rate 2.8% among 360,000. Potency, µM, inactives show max response, negative = inhibition, most hits filed as inhibitors. P53350. Plk1 PBD binding of FITC phosphopeptide, fluorescence polarization. AID 720504; note: potency is the fitted concentration of half-maximal effect; series mostly up to about 57 µM; nearly all actives have a fitted effect of over 65% in size
# USP2a block – blocks human ubiquitin-specific protease USP2a. USP2 core, Ub-CHOP2 coupled fluorogenic reporter, 485/531. Potency, µM (doses to about 38.3 µM), without a hit: at the top dose activity change, negative = inhibition, most hits filed as inhibitors. hit rate 0.01% among 330,000;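 note: potency is the fitted concentration of half-maximal effect; plate controls were DMSO wells for no effect and full inhibition by NEM control for full effect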
#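 Deubiquitinase activity read as fluorescence (485/531 nm) after Ub-CHOP2 cleavage activates the enterokinase reporter on its substrate; USP2 core 10nM, Ub-CHOP2 and substrate 25nM each, 30min compound preincubation then 60min RT; data normalized to NEM, curves fitted.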
# WRN inhibitor – WRN helicase (human) inhibition; WRN helicase unwinding, fluorescent forked duplex, kinetic; Potency, µM (series often up to 114 µM), inactives show at the top dose activity change, negative = inhibition, actives largely listed as inhibitors; hit rate 0.46% among 360,000; AID 651768; note: potency is the fitted concentration of half-maximal effect; nearly all actives have a fitted effect of over 55% in size
#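 Kinetic fluorescence helicase assay: unwinding of a quenched forked DNA duplex (100 nM final) with 2 mM ATP final raises red fluorescence (525/598 nm). Compounds sat 15 min at room temperature with 20 nM WRN beforehand.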
# PI5P4K alpha inh – PI5P4K alpha (human) kinase inhibition. P48426. PI5P4Kalpha enzyme, ADP-Glo luminescence, 60 min; hits give low values. max response, %. hit rate 1.2% among 330,000; active = max response of -50% or lower; inconclusive = between -30% and -50%; inactive = -30% or higher; note: value at the top dose of about 77 µM
#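 Compounds were pin-transferred onto PI5P4Kalpha and substrate in HEPES pH 7.4 buffer with EGTA, CHAPS and 5% DMSO. ATP (5 microM final) started the reaction, which ran 60 minutes at room temperature before ADP-Glo detection.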
# Active calls of the source: *; ? = inconclusive; nt = not tested or not shown; [ ] = another dose, or the depositor's remark. Rows were chosen to be rich in hits. Some 3.3% of all compounds tested hit in one or more screens of this group. Unless noted, calls come from the whole dose curve; as a rule, active = well fitted curve in the direction sought with a large enough effect; inconclusive = small, poorly fitted or top-dose-only effect, or another doubt; inactive = no such curve, though single readings can be large; an effect the other way counts as inactive or inconclusive. Unless noted, % is set by controls: 0 for no effect and ±100 for the full control effect.
SMILES,USP1 inh,PLK1 PBD block,USP2a block,WRN inhibitor,PI5P4K alpha inh
NC(=O)c1cn(C2CCCCC2)c2ccccc2c1=O,-9.4%,-3.8%,5.6%,-3.0%,0.8
CCN(c1ccc(C)cc1C)S(=O)(=O)c1nnc(NC(=O)c2ccco2)s1,-16.8%,26.7µM*,0.5%,-6.4%[57.1 µM],-26.1
COc1ccc([C@H]2CC(=O)C=C(c3ccc4c5c(cccc35)CC4)C2)cc1,?,-2.6%,3.4%,2.0%,11.6
O=C(Nc1ccc2c(c1)OCCO2)c1cccn(Cc2cccc(F)c2)c1=O,-17.2%,nt,nt,nt,nt
O=C(COc1ccc(Br)cc1)N1CCN(C2CCCC2)CC1,5.0%,-2.5%,1.3%,-10.3%[57.1 µM],-6.5
COc1ccc(OC)c(-n2c(O)c(/C=C3\C=Nc4ccccc43)c(=O)[nH]c2=O)c1,-23.2%,9.47µM*,3.1%,-7.5%,-6.6
Oc1c(Cl)cccc1Cc1cc(Cl)cc(Cl)c1O,-5.4%,26.7µM*,nt,-34.8%,-4.2
CCCC1=Nc2cc(C(=O)NCCCN(CC)CC)ccc2Sc2ccccc21,-16.4%,nt,nt,nt,nt
Cc1cc(OCC(=O)N2CCN(CCc3ccncc3)CC2)ccc1Cl,-3.4%,nt,nt,nt,nt
C[C@@H]1C(=O)O[C@H]2C[C@@]34[C@H]5C[C@@H](C(C)(C)C)[C@]36[C@@H](OC(=O)[C@@H]6O)O[C@@]4(C(=O)O5)[C@]21O,-6.8%,3.9%,0.4%,-3.0%,6.1
N#CC1=C(N)Oc2n[nH]c(-c3cccs3)c2C1c1ccsc1 (configuration not stated),-21.0%,26.7µM*,2.3%,?,-56.1*
CC[C@H](C)/C=C(C)/C=C/C1=CC2=C(Cl)C(=O)[C@@](C)(OC(C)=O)C(=O)C2=CO1,31.6µM*,1.06µM*,nt,44.7µM*,-87.1*
O=C1NC(=O)N(Cc2ccccc2Cl)C(=O)/C1=C/c1cccs1,-28.5%,1.19µM*,0.2%,?,?
Cc1cc(C)cc(N2C(=O)NC(=O)/C(=C/c3cccn3-c3ccc(Cl)cc3)C2=O)c1,-26.9%,?,3.4%,-14.6%[11.6 µM],-26.4
Cc1nc(-c2cccc(NC(=O)c3ccc(Cl)c(S(=O)(=O)N4CCCC4)c3)c2)cs1,?,6.5%,nt,-1.6%,-9.2
O=C1NCN(c2ccccc2)C12CCN(C(c1ccnc3ccccc13)c1nnnn1-c1ccc3c(c1)OCCO3)CC2 (configuration not stated),nt,5.4%,nt,1.9%,-5.6
C/C(=N\NC(=O)c1ccccc1O)c1c(O)n(Cc2ccccc2)c(=O)[nH]c1=O,?,-8.2%,0.1%,-19.2%,-70.8*
CC1Oc2cc3c(-c4c(O)cc(O)c5c(O)c6c(cc45)OC(C)C(C)C6=O)c(O)cc(O)c3c(O)c2C(=O)C1C (configuration not stated),12.6µM*,26.7µM*,?,63.1µM*,-108.8*
O=C1c2ccccc2C(=O)N1SC1CCCCC1,?,1.89µM*,1.2%,50.1µM*,1.2
C=CCN1C(=O)NC(=O)/C(=C/c2ccc(OC)c(CSc3ccccn3)c2)C1=O,-26.3%,4.74µM*,2.5%,?,-71.4*
CCn1nc(-c2ccccc2)nc2c(=O)n(C)c(=O)nc1-2,nt,?,23.4%,-18.3%,-8.2
CCOC(=O)C1=Nc2ccccc2/C1=C\c1c(O)n(C)c(=O)n(C)c1=O,-11.6%,13.4µM*,-0.6%,-11.0%,-64.2*
CCOc1cc(-c2ccc(N)c(OCC)c2)ccc1N,-2.5%,3.36µM*,2.0%,9.6%,?
Cc1ccccc1N1C(=O)NC(=O)/C(=C\c2cnn(-c3ccccc3)c2)C1=O,-17.7%,4.74µM*,-0.1%,?,-71.8*
CCOC(=O)c1cc2ccccc2n1C1CCN(Cc2ccccc2)CC1,nt,1.0%,nt,-4.0%,-0.5
SMILES,USP1 inh,PLK1 PBD block,USP2a block,WRN inhibitor,PI5P4K alpha inh
CCCCCn1c(Sc2ccccc2)nc2c1c(=O)[nH]c(=O)n2C,-18.1%,29.9µM*,1.2%,0.8%,-5.4
O=C(c1ccc2c(c1)N(Cc1ccc(F)cc1Cl)C(=O)c1ccccc1S2)N1CCC2(CC1)OCCO2,-15.7%,nt,nt,nt,nt
Cc1cccc(CN2C(=O)CN=C(c3ccccc3)c3cc(Cl)ccc32)c1,-10.5%,nt,nt,nt,nt
Cc1cccc(N2C(=O)NC(=O)/C(=C\c3cccn3-c3ccc(Cl)cc3)C2=O)c1,-19.0%,0.532µM*,2.9%,?,-51.9*
O=C(Cc1cc(=O)[nH][nH]1)N/N=C/c1ccccc1Cl,-10.2%,26.7µM*,0.0%,-21.9%,-16.3
CN1C(=O)C(=Cc2ccc(N3CCOCC3)o2)C(=O)N(C)C1=S,?,65.1%,2.5%,-21.7%[57.1 µM],-3.5
CN1C(=O)/C(=C\c2ccc(N3CCCCC3)o2)C(=O)NC1=S,-26.2%,68.2%,2.0%,-17.9%,-3.0
Nc1c(C(=O)NC2CCCC2)c2nc3ccccc3nc2n1CC1CCCO1 (configuration not stated),28.2µM*,-14.4%,-10.7%,-23.6%,16.6
O=C1NC(=O)C(=Cc2ccco2)C(=O)N1,-15.4%,4.74µM*,nt,?,-83.7*
CCCCCn1c(=O)c(C(=O)Nc2nc(CC(=O)OCC)cs2)c(O)c2ccccc21,-22.0%,-1.2%,5.0%,4.4%,15.3
Cc1nnc(NC(=O)c2cccn(Cc3ccccc3F)c2=O)s1,-25.3%,nt,nt,nt,nt
O=C1NC(=O)C(=Cc2ccc(-c3ccc(F)cc3O)o2)C(=O)N1,-24.9%,1.19µM*,2.0%,-5.7%[11.6 µM],-87.3*
Cc1onc(-c2ccccc2Cl)c1C(=O)NCc1ccc2c(c1)cc(C)n2C,-11.5%,-6.9%,2.0%,?,-24.3
Cc1ccc(/C=C2/C(=O)NC(=O)N(Cc3ccc(F)cc3)C2=O)o1,nt,nt,-0.9%,nt,nt
COc1ccc(NC(=O)N2CCC3(CC2)OCCO3)cc1,-26.5%,26.7µM*,0.3%,1.4%,1.4
O=C(c1cc(-c2cccc(Cl)c2)on1)N1CCOCC1,?,-9.5%,4.0%,0.5%,-7.0
CCC(C)/C=C(C)/C=C/C1=CC2=C(Cl)C(=O)C(C)(OC(C)=O)C(=O)C2=CO1 (configuration not stated),?,-29.8%,2.2%,1.3%,4.8
CN1CCN(c2ccc(/C=C3\C(=O)NC(=S)N(c4cccc(Br)c4)C3=O)o2)CC1,31.6µM*,104.5%,23.5%,?,?
COc1cccc(CNC(=O)CSc2ccc(-c3ccco3)nn2)c1,?,-6.1%,1.5%,-5.5%,-18.3
O=C(Nc1ccc2c(c1)OCO2)c1cccn(Cc2ccccc2)c1=O,-32.6%,nt,nt,nt,nt
Cc1nc2c(=O)n(C)c(=O)nc-2n(C)n1,0.0316µM*,-14.2%,-0.8%,-13.5%[11.6 µM],-8.1
Cc1ccccc1-c1nn2c(=O)cc(CN3CCN(C(=O)COc4ccccc4Cl)CC3)nc2s1,-12.6%,nt,nt,nt,nt
CN1CCN(C(=O)COc2ccc(S(=O)(=O)Nc3ccc(F)cc3)cc2)CC1,-16.9%,-4.4%,-1.3%,9.8%,0.3
O=C1NC(=O)C(=Cc2ccc(-c3ccc(Cl)cc3)o2)C(=O)N1,?,0.67µM*,-2.4%,-22.8%,-18.7
CC(=O)Nc1ccc(OCCF)cc1,-12.8%,-5.6%,3.6%,2.5%,-0.5
NC1=C(Br)C(=O)c2ccccc2C1=O,8.91µM*,-8.0%,-0.4%,-9.2%,-5.2
Cc1cccc(C)c1NC(=O)CN1CCCC1,?,-10.9%,nt,-2.0%,-1.2
O=C1NC(=O)C(CCc2ccncc2)(CCc2ccncc2)C(=O)N1Cc1ccc(F)cc1,-1.5%,?,-0.3%,10.3%,2.0
O=C1NC(=O)C(=Cc2ccc(-c3ccc(S(=O)(=O)N4CCOCC4)cc3)o2)C(=O)N1,?,2.67µM*,0.2%,-11.3%,?

# Screening results from PubChem.
